Test results: PubChem BioAssay
The source made the active and inactive calls.

How the values were obtained:
[1] = optical density shifts of acrAB sulA E. coli – strain DRC41, OD650, 48 h, E. coli filamentation inducer project, primary screen (AID 1152); conditions: higher = more signal, called active from +8 up or from −8 down;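 note: E. coli MC1000 strain DRC41 lacking acrAB efflux pump and sulA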
[2] = probe aLefty1 binding on compound microarray – biochemical, small-molecule microarray, 635/667 nm fluorescence, primary screen (AID 1153); conditions: higher = more signal;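 note: score merges spot fluorescence with signal-to-noise ratio from the scanned slide images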
[3] = plasmodial surface anion channel blockers, osmotic lysis – cell-based, P. falciparum Indochina, OD700, 1 h, primary screen (AID 1154); conditions: P. falciparum Indochina infected RBC osmotic lysis, higher = more signal, called active from +8 up or from −8 down
[4] = plasmodial surface anion channel blockers, osmotic lysis – cell-based, P. falciparum Indochina, OD700, 2 h, primary screen (AID 1155);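 note: lysis reports solute entry through the parasite surface anion channel PSAC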; conditions: P. falciparum Indochina infected erythrocytes, higher = more signal, called active from +8 up or from −8 down
[5] = changes in parasitized red cell lysis, either direction – P. falciparum Indochina, OD700, 3 h, PSAC antagonist project, primary screen (AID 1156); conditions: P. falciparum-infected erythrocytes, osmotic lysis, higher = more signal, called active from +8 up or from −8 down
[6] = plasmodial surface anion channel blockers, osmotic lysis – cell-based, P. falciparum Indochina, OD700, 18 h, primary screen (AID 1157); conditions: P. falciparum Indochina infected erythrocytes, osmotic lysis OD700, 18 h; higher = more signal, called active from +8 up or from −8 down
[7] = S6 kinase pathway phospho-S6 level changes – cell-based, A549, cytoblot, luminescence, serum-stimulated, primary screen (AID 1158); conditions: 5 h, higher = more signal;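 note: serum-stimulated A549 lung adenocarcinoma cells; signal is phosphorylated S6 detected by cytoblot immunostaining with HRP secondary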
[8] = target: NADPH oxidase 2 (Homo sapiens) (UniProt P04839); experiment: compounds shifting NOX2 Amplex Red fluorescence – cell-based, HEK293-NOX2, PMA-stimulated, NOX inhibitor project, primary screen (AID 1159); conditions: 45 min, higher = more signal, called active from +8 up or from −8 down; note: test concentration not given here
[9] = target: NADPH oxidase 4 (Homo sapiens) (UniProt Q9NPH5); experiment: compounds shifting NOX4 Amplex Red fluorescence – cell-based, HEK293-NOX4, tetracycline-induced, NOX inhibitor project, primary screen (AID 1160); conditions: HEK293-NOX4, Amplex Red H2O2 fluorescence, 45 min; higher = more signal, called active from +8 up or from −8 down
[10] = target: NADPH oxidase 5 (Homo sapiens) (UniProt Q96PH1); experiment: compounds shifting NOX5 Amplex Red fluorescence – cell-based, HEK293-NOX5, NOX inhibitor project, primary screen (AID 1161); conditions: HEK293-NOX5, ionomycin, 45 min, higher = more signal
[11] = compound effects on lung adenocarcinoma cell viability – A549, calcein-AM fluorescence, 48 h, basal, profiling panel (AID 1162); conditions: higher = more signal; note: test concentration not given here
[12] = compound effects on differentiated 3T3-L1 adipocyte viability – cell-based, 3T3-L1 adipocytes, calcein-AM fluorescence, 48 h, basal, profiling panel (AID 1163); conditions: 3T3-L1 adipocytes viability, higher = more signal; note: test concentration not given here
[13] = compound effects on hepatocellular carcinoma cell viability – HepG2, calcein-AM fluorescence, 48 h, basal, profiling panel (AID 1164); conditions: higher = more signal; note: test concentration not given here
[14] = compound effects on multiple myeloma cell viability – MM1S, calcein-AM fluorescence, 48 h, basal, profiling panel (AID 1165); conditions: higher = more signal; note: test concentration not given here
[15] = calcein-AM signal in unstimulated myeloma cells – cell-based, calcein-AM fluorescence, 48 h, PK04 Diversity Set, profiling panel (AID 1166); conditions: RPMI8226 myeloma viability, higher = more signal;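 note: cells grown under basal conditions without added stimulus; test concentration not given here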
[16] = JC-1 mitochondrial signal, unstimulated HepG2 cells – cell-based, JC-1 fluorescence, 24 h, 100 nL compound, profiling panel (AID 1167); conditions: HepG2 mitochondrial potential, higher = more signal; note: test concentration not given here
[17] = JC-1 mitochondrial signal, unstimulated adipocytes – cell-based, JC-1 fluorescence, 3T3-L1 adipocytes, 24 h, 100 nL compound, profiling panel (AID 1168); conditions: JC-1 mitochondrial fluorescence, higher = more signal, called active from +8 up or from −8 down; note: test concentration not given here
[18] = JC-1 mitochondrial signal, unstimulated myeloma cells – cell-based, JC-1 fluorescence, RPMI8226, 24 h, 100 nL compound, profiling panel (AID 1169); conditions: JC-1 mitochondrial potential fluorescence, higher = more signal; note: test concentration not given here
[19] = JC-1 mitochondrial signal, unstimulated MM1S myeloma – cell-based, JC-1 fluorescence, 24 h, 100 nL compound, profiling panel (AID 1170); conditions: MM1S mitochondrial potential, higher = more signal; note: test concentration not given here
[20] = resazurin metabolic signal in A549 cells – cell-based, resazurin fluorescence, 24 h, PK04 Diversity Set, profiling panel (AID 1171); conditions: A549 viability, higher = more signal, called active from +8 up or from −8 down; note: test concentration not given here

NADPH oxidase 4 (Homo sapiens), sequence (Q9NPH5 whole entry, looked up): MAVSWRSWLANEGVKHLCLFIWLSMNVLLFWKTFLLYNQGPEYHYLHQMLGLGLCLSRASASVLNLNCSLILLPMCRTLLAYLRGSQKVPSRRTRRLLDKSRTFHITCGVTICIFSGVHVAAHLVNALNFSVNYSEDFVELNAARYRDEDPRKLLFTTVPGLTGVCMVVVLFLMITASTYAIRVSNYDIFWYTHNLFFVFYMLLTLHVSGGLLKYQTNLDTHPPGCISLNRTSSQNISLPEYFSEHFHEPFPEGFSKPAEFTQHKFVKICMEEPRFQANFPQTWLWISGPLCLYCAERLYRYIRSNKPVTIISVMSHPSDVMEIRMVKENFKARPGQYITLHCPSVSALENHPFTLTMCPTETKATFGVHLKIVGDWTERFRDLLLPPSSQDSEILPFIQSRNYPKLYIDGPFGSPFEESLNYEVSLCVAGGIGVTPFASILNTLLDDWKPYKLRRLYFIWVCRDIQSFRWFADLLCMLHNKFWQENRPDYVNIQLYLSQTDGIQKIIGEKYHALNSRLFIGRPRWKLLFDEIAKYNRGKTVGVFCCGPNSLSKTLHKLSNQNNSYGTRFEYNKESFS
NADPH oxidase 2 (Homo sapiens), sequence (P04839 whole entry, looked up): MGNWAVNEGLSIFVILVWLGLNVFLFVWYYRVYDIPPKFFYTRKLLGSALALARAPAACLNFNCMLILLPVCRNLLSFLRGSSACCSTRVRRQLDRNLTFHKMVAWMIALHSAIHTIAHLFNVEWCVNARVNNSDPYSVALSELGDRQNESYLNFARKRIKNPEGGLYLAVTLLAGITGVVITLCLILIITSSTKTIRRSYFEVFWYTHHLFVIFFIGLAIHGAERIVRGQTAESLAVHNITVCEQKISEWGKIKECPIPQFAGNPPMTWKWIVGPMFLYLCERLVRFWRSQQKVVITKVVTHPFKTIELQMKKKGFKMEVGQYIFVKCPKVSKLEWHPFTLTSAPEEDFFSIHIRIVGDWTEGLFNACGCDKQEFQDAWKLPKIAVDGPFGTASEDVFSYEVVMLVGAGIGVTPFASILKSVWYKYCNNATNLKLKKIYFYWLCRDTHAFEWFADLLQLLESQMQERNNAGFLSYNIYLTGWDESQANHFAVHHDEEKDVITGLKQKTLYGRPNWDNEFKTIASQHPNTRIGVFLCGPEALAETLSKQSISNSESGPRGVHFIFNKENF
NADPH oxidase 5 (Homo sapiens), sequence (Q96PH1 whole entry, looked up): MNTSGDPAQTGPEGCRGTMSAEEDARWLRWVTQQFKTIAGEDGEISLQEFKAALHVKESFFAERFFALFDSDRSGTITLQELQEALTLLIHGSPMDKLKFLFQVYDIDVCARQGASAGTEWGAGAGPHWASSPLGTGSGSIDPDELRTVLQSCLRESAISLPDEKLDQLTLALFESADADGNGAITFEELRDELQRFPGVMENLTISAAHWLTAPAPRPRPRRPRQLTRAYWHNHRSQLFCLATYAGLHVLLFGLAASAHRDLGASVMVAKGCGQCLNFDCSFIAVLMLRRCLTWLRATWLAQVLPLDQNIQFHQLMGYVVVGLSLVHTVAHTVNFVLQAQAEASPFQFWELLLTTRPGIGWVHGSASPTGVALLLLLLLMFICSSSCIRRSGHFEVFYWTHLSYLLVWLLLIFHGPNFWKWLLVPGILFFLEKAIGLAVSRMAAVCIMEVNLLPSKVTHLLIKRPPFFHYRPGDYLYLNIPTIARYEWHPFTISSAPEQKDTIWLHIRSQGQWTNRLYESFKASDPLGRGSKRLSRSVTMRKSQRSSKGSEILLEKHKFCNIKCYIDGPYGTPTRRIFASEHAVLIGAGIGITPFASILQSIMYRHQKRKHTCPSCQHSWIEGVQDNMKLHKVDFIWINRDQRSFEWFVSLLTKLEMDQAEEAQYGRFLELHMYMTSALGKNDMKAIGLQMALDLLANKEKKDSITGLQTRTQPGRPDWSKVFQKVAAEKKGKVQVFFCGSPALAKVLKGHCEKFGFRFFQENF

SMILES	z-score [1]	composite z-score [2]	z-score [3]	z-score [4]	z-score [5]	z-score [6]	z-score [7]	z-score [8]	z-score [9]	z-score [10]	z-score [11]	z-score [12]	z-score [13]	z-score [14]	z-score [15]	z-score [16]	z-score [17]	z-score [18]	z-score [19]	z-score [20]
[N-]=[N+]=NCc1ccccc1C[C@]1(C(=O)O)N=C(c2ccc(OCCCO)cc2)O[C@H]1c1ccccc1	-0.0931 (inactive)	0.0299	9.62 (active)	0.754 (inactive)	-0.468 (inactive)	-0.0988 (inactive)	-0.381	0.453 (inactive)	1.4 (inactive)	1.68	-0.755	-0.4	-0.509	-1.19	-0.388	-1.62	0.336 (inactive)	-0.179	0.181	0.0055 (inactive)
C[N+](C)(C)CCCCCCNC(=O)[C@H]1C[C@H]2C(=O)N3CCC[C@H]3C(=O)N2[C@H]1c1ccc(O)cc1	0.864 (inactive)	-0.0489	1.37 (inactive)	-0.948 (inactive)	-0.937 (inactive)	-1.44 (inactive)	0.707	-0.87 (inactive)	-1 (inactive)	-2.81	-0.827	0.262	-1.14	0.327	0	-1.4	0.435 (inactive)	-0.655	-0.439	0.194 (inactive)
COCCCNC(=O)[C@@]1(C)c2ccccc2C(=O)N(Cc2cc(C(F)(F)F)cc(C(F)(F)F)c2)[C@H]1c1ccc(CO)cc1	0.811 (inactive)	-0.0969	3.5 (inactive)	-0.185 (inactive)	-0.583 (inactive)	0.472 (inactive)	-0.434	-1.09 (inactive)	-0.274 (inactive)	-0.706	-0.0997	-0.872	0.771	0.384	-0.509	1.59	1.01 (inactive)	0.222	-0.668	0.545 (inactive)
Cc1ccc(S[C@]2(C(=O)NCc3ccccc3)CC(=O)N(Cc3ccccc3Cl)[C@@H]2c2ccc(CO)cc2I)cc1	0.196 (inactive)	0.0903	3.44 (inactive)	0.68 (inactive)	1.9 (inactive)	0.255 (inactive)	0.379	2.76 (inactive)	-0.824 (inactive)	0.774	0.34	1.13	-0.0653	-1.73	-1.65	-0.44	0.376 (inactive)	-0.0557	-2.15	1.6 (inactive)
O=C1OCC=C[C@H]2OC34C=CCN(c5ccc6ccccc6c5)C(=O)[C@H]3N(CCCO)C(=O)[C@@H]4[C@@H]12 (stereo not given in full)	0.392 (inactive)	0.251	0.638 (inactive)	-0.0892 (inactive)	0.572 (inactive)	-1.56 (inactive)	1.28	1.09 (inactive)	-0.0483 (inactive)	0.904	0.501	1.79	0.0068	-0.608	-0.691	-0.448	-0.517 (inactive)	0.0183	-0.46	-1.09 (inactive)
O=C(CS)NCCCCCCNC(=O)[C@H]1C[C@H]2C(=O)NCC(=O)N2[C@H]1c1ccc(O)cc1	-0.618 (inactive)	-0.0969	2.33 (inactive)	0.141 (inactive)	-2.02 (inactive)	0.23 (inactive)	-0.598	1.45 (inactive)	0.407 (inactive)	-0.391	0.324	0.277	0.555	-0.31	0.325	-0.32	-0.607 (inactive)	-0.645	-0.459	-0.27 (inactive)
CC(C)C(=C=CC[C@@H](O)c1ccccc1OCCO)C[C@@H](O)c1ccccn1	-0.258 (inactive)	0.0437	6.05 (inactive)	1.2 (inactive)	0.611 (inactive)	0.774 (inactive)	-0.632	0.216 (inactive)	-0.725 (inactive)	-1.6	-0.158	0.0388	-0.0925	-0.757	0.0845	-0.687	-0.425 (inactive)	-0.0863	-0.0458	0.248 (inactive)
C=CCNC(=O)[C@@H]1[C@H]2C(=O)O[C@H](c3ccccc3)[C@H](c3ccccc3)N2[C@H](c2ccc(O)cc2)[C@@]12C(=O)N(C(=O)OCCOC)c1ccccc12	0.808 (inactive)	0.149	1.35 (inactive)	-0.27 (inactive)	0.123 (inactive)	-1.08 (inactive)	1.64	0.818 (inactive)	-0.913 (inactive)	-2.08	0.231	2.01	0.0902	-0.549	-1.52	-0.338	0.951 (inactive)	0.104	-0.0916	0.425 (inactive)
C=CCNC(=O)[C@H]1[C@@H]2C(=O)O[C@@H](c3ccccc3)[C@@H](c3ccccc3)N2[C@@H](c2ccc(O)cc2)[C@]12C(=O)N(C(=O)OCCOC)c1ccc(C#CCCO)cc12	1.23 (inactive)	0.0341	1.89 (inactive)	0.658 (inactive)	0.958 (inactive)	0.418 (inactive)	0.102	0.74 (inactive)	0.261 (inactive)	0.533	1.07	0.482	0.802	-0.0589	0.233	0.0998	0.541 (inactive)	-1.07	0.45	-0.319 (inactive)
